Assay results taken from PubChem BioAssay (Tox21).
Inconclusive results are not listed. Calls of active or inactive are those of the source. Calls follow the shape of the full dose curve.

Assays:
[1] = molecular target: Acetylcholinesterase (Homo sapiens) (UniProt P22303); experiment: Acetylcholinesterase (AChE) small molecule antagonists: colormetric cell-based qHTS assay (AID 1347395); conditions: SH-SY5Y cells AChE activity, colorimetric (Ellman); series mostly up to 115 µM; also: nearly all actives have a fitted effect of over 30% in size
In short: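 SH-SY5Y cells, plated overnight at 37 C, were exposed to compounds for 30 min at 37 C and 5% CO2. Acetylthiocholine plus DTNB was then added, and thiocholine from endogenous AChE was quantified colorimetrically after 90 min at 37 C.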

[2] = molecular target: Acetylcholinesterase (Homo sapiens) (UniProt P22303); experiment: Acetylcholinesterase (AChE) small molecule antagonists: enzyme-based qHTS assay (AID 1347397); conditions: Potency: AChE enzyme activity inhibition; outcome: AChE enzyme activity inhibition; series mostly up to 115 µM; also: nearly all actives have a fitted effect of over 55% in size
In short: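 Compound or DMSO vehicle was pin-transferred onto recombinant human AChE (50 mU/mL as dispensed) and left 30 min at room temperature. Acetylthiocholine with DTNB then started the reaction, read colorimetrically 10 min later.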

[3] = molecular target: Acetylcholinesterase (Homo sapiens) (UniProt P22303); experiment: Acetylcholinesterase (AChE) small molecule antagonists: fluorescence cell-based qHTS assay (AID 1347398); conditions: SH-SY5Y cells; Potency: AChE activity; outcome: AChE activity; series mostly up to 115 µM; also: nearly all actives have a fitted effect of over 50% in size
In short: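 Using neuroblastoma SH-SY5Y cells as the enzyme source, test chemicals are preincubated 30 min at 37 C; AChE-driven acetylthiocholine cleavage is then quantified by thiocholine-dependent Thiolite Green fluorescence after 40 min at room temperature.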

[4] = molecular target: Acetylcholinesterase (Homo sapiens) (UniProt P22303); experiment: Acetylcholinesterase (AChE) small molecule antagonists: enzyme-based qHTS assay with human liver microsomes (AID 1347399); conditions: Potency: qHTS inhibition; outcome: qHTS inhibition; series mostly up to 115 µM; also: nearly all actives have a fitted effect of over 60% in size
In short: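 Recombinant human AChE (50 mU/mL in the enzyme mix) and human liver microsomes (0.25 mg/mL final) were preincubated with compound and NADPH (0.25 mg/mL final) for 30 min at 37 C. Acetylthiocholine/DTNB was then added; thiocholine was read colorimetrically after 10 min at room temperature.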

Measured: Potency

Acetylcholinesterase (Homo sapiens), sequence (P22303 whole entry, looked up): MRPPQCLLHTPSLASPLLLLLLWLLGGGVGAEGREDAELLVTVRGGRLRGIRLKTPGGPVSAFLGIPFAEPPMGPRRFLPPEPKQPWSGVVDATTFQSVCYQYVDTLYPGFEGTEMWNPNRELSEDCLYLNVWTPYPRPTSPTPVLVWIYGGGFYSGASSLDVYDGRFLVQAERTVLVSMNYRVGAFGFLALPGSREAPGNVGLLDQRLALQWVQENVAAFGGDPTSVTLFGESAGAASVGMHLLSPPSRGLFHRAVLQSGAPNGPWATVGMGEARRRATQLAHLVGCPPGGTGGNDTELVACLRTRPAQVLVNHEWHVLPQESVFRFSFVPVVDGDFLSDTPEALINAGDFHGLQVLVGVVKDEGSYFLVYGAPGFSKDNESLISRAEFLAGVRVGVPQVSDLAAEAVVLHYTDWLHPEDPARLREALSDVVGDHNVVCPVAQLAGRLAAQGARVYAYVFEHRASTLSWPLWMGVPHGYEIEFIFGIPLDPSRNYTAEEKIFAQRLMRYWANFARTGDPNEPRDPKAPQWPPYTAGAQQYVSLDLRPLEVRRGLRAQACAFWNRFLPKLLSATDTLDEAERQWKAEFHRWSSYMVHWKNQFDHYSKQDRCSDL

CC1CCCO1 (stereo unspecified)
inactive: all assays above

Cc1ccc(C(C)NC(=O)[C@@H](NC(=O)OC(C)C)C(C)C)cc1 (stereo partly specified)
inactive: all assays above

COc1ccc2[nH]c(S(=O)Cc3ncc(C)c(OC)c3C)nc2n1 (stereo unspecified)
inactive: all assays above

CC1CNCC(C)O1 (stereo unspecified)
inactive: all assays above
